# Compound activity: PubChem, National Center for Advancing Translational Sciences (NCATS)
# Rows were chosen to be rich in hits. Some 2.6% of all compounds tested hit in one or more screens of this group.
# Cruzain Triton: inhibitors of Trypanosoma cruzi cruzain with detergent; AID 1478; purified cruzain, Z-FR-AMC fluorescence, 0.01% Triton; P25779; 200,000 tested, 0.43% active; Potency, µM, for the others: max response, negative = inhibition, usual class: inhibitors;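 further: plate controls were neutral wells for no effect and buffer without enzyme for full effect; nearly all actives have a fitted effect of over 40% in size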
# Target sequence (P25779 123-467 limits assumed): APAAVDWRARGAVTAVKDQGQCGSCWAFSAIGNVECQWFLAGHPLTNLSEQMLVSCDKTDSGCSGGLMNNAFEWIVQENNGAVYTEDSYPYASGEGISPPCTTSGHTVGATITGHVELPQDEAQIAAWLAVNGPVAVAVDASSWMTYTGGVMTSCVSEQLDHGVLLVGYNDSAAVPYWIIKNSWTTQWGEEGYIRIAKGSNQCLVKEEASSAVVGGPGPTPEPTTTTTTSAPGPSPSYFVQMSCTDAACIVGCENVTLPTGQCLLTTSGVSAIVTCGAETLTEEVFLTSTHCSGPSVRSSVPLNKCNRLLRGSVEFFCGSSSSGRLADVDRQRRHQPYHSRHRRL
#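 15 min RT preincubation of 1.5 nM cruzain with compound, then 2 uM Z-FR-AMC added; kinetic AMC fluorescence, 60 s delta. Triton X-100 0.01%, pH 5.5.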
# Cruzain noTriton: inhibitors of Trypanosoma cruzi cruzain without detergent; purified cruzain, Z-FR-AMC fluorescence, no detergent; 200,000 tested, 2.3% active; Potency, µM, inactives show max response, negative = inhibition, hits mostly inhibitors; AID 1476;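 further: plate controls were enzyme without inhibitor for no effect and buffer without enzyme for full effect; nearly all actives have a fitted effect of over 40% in size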
#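 Detergent-free condition (0.00005% Triton X-100) in acetate buffer pH 5.5 with DTT. 1.5 nM enzyme and compound were pre-mixed 15 min, then 2 uM Z-FR-AMC substrate added; reaction progress from fluorescence change between first and third reads (60 s).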
# * marks the source's active call; other numbers are inactive results; ? = inconclusive. The call rests on the fitted dose curve; in most records, active means well fitted curve in the direction sought with a large enough effect; inconclusive means small, poorly fitted or top-dose-only effect, or another doubt; inactive means no such curve, though single readings can be large; an effect the other way counts as inactive or inconclusive. Potency means the concentration at half of the fitted maximal effect.
SMILES,Cruzain Triton,Cruzain noTriton
O=C(Nc1nc2ccc3ccccc3c2s1)c1ccc(N2CCCCC2)c([N+](=O)[O-])c1,-5%,6.3µM*
Cc1ccc(C(=O)CSc2nc3cc(S(=O)(=O)N4CCOCC4)ccc3o2)cc1,1%,12%
COc1ccc(Oc2ncc3ncc(=O)n(C[C@H]4CCCO4)c3n2)cc1,0%,8%
Cc1ccc2c(c1)N(C(=O)c1ccc(F)cc1)C(C)(C)CC2(C)c1ccccc1 (stereo unspecified),-1%,-15%
CC(C)c1ccc(NC(=O)CSC2=Nc3ccccc3C3=NC(CCC(=O)NCc4ccco4)C(=O)N23)cc1 (stereo unspecified),-1%,?
Cc1cc(C)c2nc3s/c(=C/c4ccccc4)c(=O)n3c2c1,3%,-18%
Cc1ccc(NC(=O)C(Cc2ccccc2)NS(=O)(=O)c2ccc3c(c2)oc(=O)n3C)c(Cl)c1 (stereo unspecified),0%,-7%
CCc1nnc(NC(=O)c2oc3cc(C)c(C)cc3c2C)s1,-1%,13µM*
O=C1CC(c2ccccc2C(F)(F)F)c2c(c3ccccc3[nH]c2=O)O1 (stereo unspecified),-2%,0%
O=c1cc(CN2CCN(c3ccccc3)CC2)c2cc(O)c(-c3ccccc3)cc2o1,-2%,10µM*
COc1ccc(/C=C/C(=O)/C=C/c2ccc(OC)cc2OC)c(OC)c1,6%,3.2µM*
COc1cc(Cl)c(C)cc1NC(=O)Cn1cc(S(=O)(=O)N2CCN(c3ccccc3F)CC2)c2ccccc2c1=O,-3%,-26%
Cc1c(C(=O)NC(=S)Nc2ccc(NC(=O)c3cccs3)cc2)oc2ccccc12,-2%,13µM*
CCC(=O)Nc1cc(-c2cn3cccnc3n2)ccc1OC,-6%,-5%
Cc1nn(-c2ccccc2)c(Cl)c1C1C(C#N)=C(N)Oc2c1c(C)nn2-c1ccccc1 (stereo unspecified),-2%,2%
Cc1ccc(N2CCN(C(=S)c3ccc(N(C)C)cc3)CC2)cc1,-1%,20µM*
CC1=Nc2cc(C(=O)NC3CCCC3)ccc2Sc2ccc(Br)cc21,-3%,?
Cc1ccc(C(=O)CN2CCC(NC(=O)C3CCCCC3)CC2)cc1,25µM*,?
COc1ccc(COc2cc(-c3cccc(OC)c3)nc3ccc(NC(=O)c4ccc(C)cc4)cc23)cc1,3%,7.9µM*
Cc1ccc(N2C(=O)[C@@H]3[C@H](C2=O)C2CCCN2[C@@H]3C(=O)c2ccccc2)cc1 (stereo partly specified),-4%,?
O=C(NCCC1=CCCCC1)c1ccc2c(c1)N(Cc1ccc(F)cc1)C(=O)c1ccccc1S2(=O)=O,-1%,?
CCN1C(=O)c2ccccc2Sc2ccc(NC(=O)Nc3ccc(C(C)=O)cc3)cc21,-5%,20%
O=C(C1=C[C@@H]2[C@H]3C(=O)N(c4cccc(Cl)c4)C(=O)[C@H]3[C@@H](C(=O)c3ccc(Cl)cc3)N2C=C1)c1ccccc1,0%,16µM*
CC(=O)N1CCCc2cc(S(=O)(=O)N3CCN(c4ccc(F)cc4)CC3)ccc21,-3%,?
Cc1ccc(C)c(S(=O)(=O)ON2C(=O)c3ccccc3C2=O)c1,13µM*,10µM*
SMILES,Cruzain Triton,Cruzain noTriton
Cc1[nH]nc(-c2ccc(OCc3cnn(-c4ccccc4)c3)c(C)c2O)c1Oc1ccccc1,8%,13µM*
CCOC(=O)c1sc(NC(=O)CSc2nc3c(cc2C#N)CCCCCC3)c(C#N)c1C,-3%,?
CCNc1ccc(C(=O)OCC(=O)c2cc(C)n(Cc3ccc4c(c3)OCO4)c2C)cc1[N+](=O)[O-],-3%,16µM*
COc1ccc(C)cc1NC(=O)CSc1nnc(-c2ccc(C)cc2)o1,-4%,-4%
O=C(N/N=C/c1ccccc1Br)c1ccc(CSc2cccc3cccnc23)cc1,1%,10µM*
COc1cc2ccccc2cc1C(=O)N1CCN(c2nc3c(F)cccc3s2)CC1,-2%,-4%
CCc1ccccc1Nc1sc(C(=O)c2cccc(OC)c2)c(N)c1S(=O)(=O)c1ccccc1,-5%,7.9µM*
CC1=Nc2cc(C(=O)NCCc3ccc(Cl)cc3)ccc2Sc2ccc(C)cc21,-2%,10µM*
O=C(CCc1ccccc1)NC(NC(=S)Nc1ccc(Cl)cc1)C(Cl)(Cl)Cl (stereo unspecified),-4%,25µM*
COc1ccc(COc2ccsc2C(=O)Nc2ccc(Cl)cc2)cc1,6%,-9%
CCc1ccc(C2C(C(=O)Nc3ccccc3OC)=C(C)Nc3nc(SCc4ccccc4)nn32)cc1 (stereo unspecified),-2%,-6%
Cc1ccc(-c2csc3nnc(SCC(=O)N4CCN(Cc5ccccc5)CC4)n23)cc1,-6%,20µM*
O=C(Nc1ccc([N+](=O)[O-])cc1)Nc1nc(-c2ccc(Cl)s2)cs1,-1%,5µM*
COC(=O)c1ccc(C(NC(=O)OCc2ccccc2)/C(C)=C/[C@@H](C)C(=O)NCCO)cc1 (stereo partly specified),1%,-5%
O=C(CSc1nc2ccccc2s1)Nc1ccc2c(c1)oc1ccccc12,-2%,16µM*
Cc1ccc(C)c(CN2C(=O)c3ccccc3S(=O)(=O)c3ccc(C(=O)Nc4ccccc4C(F)(F)F)cc32)c1,-5%,?
CCOc1ccccc1N1Cc2cc(C)c(C)cc2C1,3%,25µM*
O=C(NCCCCc1ccccc1)C12CN(Cc3ccccc3)CC1C(c1cccc([N+](=O)[O-])c1)=NO2 (stereo unspecified),4%,7%
Cc1cc(C)cc(C(=O)Nc2c3c(nn2-c2ccccc2C)CS(=O)(=O)C3)c1,0%,-12%
CC1=C(C(=O)Nc2ccccc2C)C(c2ccncc2)n2nc(SCc3ccccc3)nc2N1 (stereo unspecified),0%,-16%
O=c1c2ccccc2c(C=Nc2ccc(S(=O)(=O)N3CCCCC3)cc2)c(O)n1-c1ccc(Cl)cn1,4%,7.9µM*
O=C(Nc1ccc2c(c1)OCO2)c1ccc(N2CCCC2)c([N+](=O)[O-])c1,-10%,25µM*
C#CCn1c(=NC(=O)c2ccc(S(=O)(=O)N3CCCc4ccccc43)cc2)sc2cc(S(N)(=O)=O)ccc21,-2%,7.9µM*
Cc1nc2sc(C(=O)NCc3ccc(Cl)cc3)c(NC(=O)c3ccccc3)c2c(C)c1C,-1%,-10%
COc1cc(NC(=O)CN2C(=O)C(c3ccc(C)cc3)=NC23CCCCC3)cc(OC)c1,-8%,-5%
SMILES,Cruzain Triton,Cruzain noTriton
CCc1nnc(/N=C/c2c(O)n(-c3ccc(Cl)cn3)c(=O)c3ccccc23)s1,-7%,?
CCOCCc1nn2c(=O)cc(COC(=O)COc3ccccc3Cl)nc2s1,-3%,10%
CN1/C(=C\C(=O)COC(=O)CN2C(=O)C3CC=CCC3C2=O)C(C)(C)c2ccccc21 (stereo unspecified),-8%,9%
COc1ccc(-c2cc(=O)oc3cc(OCC(C)=O)ccc23)cc1,-5%,-7%
COc1ccc(/C=N/NC(=O)c2ccccc2Cl)cc1CSc1nc2ccccc2s1,-8%,16µM*
Cc1noc(Cn2c(=O)c3cc4c(cc3n(CC(=O)Nc3ccc(C(C)C)cc3)c2=O)OCO4)n1,-9%,5%
CCN1CCN(c2c(S(=O)(=O)c3ccc(Cl)cc3)cnc3ccccc23)CC1,-1%,2%
Cc1c(C)c2cc(Cl)c(O)c(CN3CCCCC3)c2oc1=O,?,-100%
COc1ccc(OC)c(NC(=O)c2cc(=O)c3c(C)cc(C)cc3o2)c1,-1%,-15%
Clc1ccc(C2=Nn3c(nnc3-c3cccs3)SC2)cc1,-9%,7.9µM*
COc1ccc(/C=N/NC(=O)c2[nH]c3ccc(Br)cc3c2-c2ccccc2)cc1,1%,?
Cc1ccc(Cn2ccc(NC(=O)c3cc4nc5c(c(C(F)(F)F)n4n3)CCc3ccccc3-5)n2)cc1,3%,0%
CC1=C(c2ccc(C)cc2)S(=O)(=O)N(Cc2ccc(C(=O)NCc3ccccc3)cc2)C1=O,-5%,?
CCOCCCNC(=O)C(c1ccccc1)N(Cc1ccc2c(c1)OCO2)C(=O)c1ccc(NC(C)=O)cc1 (stereo unspecified),-2%,?
COc1cc(/C=C/C(=O)c2ccc(NS(=O)(=O)c3ccc(C)cc3)cc2)cc(OC)c1O,-6%,?
CS(=O)(=O)N(CC(=O)NCCSCc1ccccc1)c1cc(C(F)(F)F)ccc1Cl,-6%,14%
